Test results reported in PubChem BioAssay (NCI).
The panel holds about 83,000 compounds, 20% with a hit somewhere; the sample as a whole holds those more often.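 Activity criterion: percent growth below 10, measured after cells in 96-well plates were exposed to a single compound concentration for 48 hours.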 Calls of active or inactive are those of the source.

What was measured:
Assay in all cases: NCI-60 one-dose screen, 48 h (100 = growth as untreated, 0 = no growth, -100 = all killed)
HOP-92 NSCLC = details: 10 µM unless noted
COLO 205 colon = details: 10 µM
M14 melanoma = details: 10 µM unless noted
SK-MEL-2 melanoma = details: 10 µM unless noted
TK-10 renal = details: 10 µM unless noted
ACHN renal = details: 10 µM unless noted
SR leukemia = details: 10 µM
RPMI-8226 leukemia = details: 10 µM unless noted
OVCAR-5 ovarian = details: 10 µM unless noted
SK-OV-3 ovarian = details: 10 µM unless noted
IGROV1 ovarian = details: 10 µM
HS 578T breast = details: 10 µM unless noted
NCI/ADR-RES ovarian = details: 10 µM unless noted
HCT-116 colon = details: 10 µM unless noted
NCI-H522 lung = details: 10 µM unless noted
A549/ATCC NSCLC = details: 10 µM unless noted
EKVX NSCLC = details: 10 µM unless noted
CCRF-CEM leukemia = details: 10 µM unless noted
OVCAR-4 ovarian = details: 10 µM unless noted

| SMILES | growth (HOP-92 NSCLC) | growth (COLO 205 colon) | growth (M14 melanoma) | growth (SK-MEL-2 melanoma) | growth (TK-10 renal) | growth (ACHN renal) | growth (SR leukemia) | growth (RPMI-8226 leukemia) | growth (OVCAR-5 ovarian) | growth (SK-OV-3 ovarian) | growth (IGROV1 ovarian) | growth (HS 578T breast) | growth (NCI/ADR-RES ovarian) | growth (HCT-116 colon) | growth (NCI-H522 lung) | growth (A549/ATCC NSCLC) | growth (EKVX NSCLC) | growth (CCRF-CEM leukemia) | growth (OVCAR-4 ovarian) |
| --- | --- | --- | --- | --- | --- | --- | --- | --- | --- | --- | --- | --- | --- | --- | --- | --- | --- | --- | --- |
| Cc1cc([N+](=O)[O-])c(Cl)cc1NS(=O)(=O)c1ccccc1 | -3.58% (active) | 91.9% (inactive) | 62.9% (inactive) | 55.5% (inactive) | 110% (inactive) | 83.1% (inactive) | 64.3% (inactive) | 37.3% (inactive) | 83.5% (inactive) | 96% (inactive) | 85% (inactive) | 72.5% (inactive) | 78.7% (inactive) | 87.3% (inactive) |  |  |  |  |  |
| C[C@]12CC[C@@H]3C4=C(CC[C@H]3[C@@H]1CC[C@@H]2O)CC(=O)CC4 |  | 117% (inactive) | 107% (inactive) | 127% (inactive) | 113% (inactive) | 104% (inactive) | 97.5% (inactive) | 91.8% (inactive) | -62.7% (active) | 114% (inactive) | 121% (inactive) | 5.03% (active) | 95.8% (inactive) | 102% (inactive) | 90.8% (inactive) | 98.4% (inactive) | 72% (inactive) | 96.3% (inactive) | 111% (inactive) |
| CC(=O)Oc1ccc(Cl)cc1 | 91.1% (inactive) | 107% (inactive) | 98.6% (inactive) | 106% (inactive) | 97% (inactive) | 97.5% (inactive) |  |  | 88.7% (inactive) |  |  | 90.3% (inactive) | 99.1% (inactive) | 95.3% (inactive) |  | 97.9% (inactive) | 101% (inactive) | 104% (inactive) | 97.3% (inactive) |
| O=C(O)c1[nH]c(=O)[nH]c(=O)c1F | 106% (inactive) |  |  | 110% (inactive) | 78.6% (inactive) |  |  | 73.7% (inactive) | 104% (inactive) |  | 95.1% (inactive) | 123% (inactive) | 95% (inactive) | 79.3% (inactive) | 88.9% (inactive) | 90.1% (inactive) | 121% (inactive) | 78.4% (inactive) | 112% (inactive) |
| N#Cc1ncc(/N=C/c2ccc(N(CCCl)CCCl)cc2)s1 | 78.5% (inactive) | 99.4% (inactive) | 86.8% (inactive) | 57% (inactive) | 92.8% (inactive) | 33.8% (inactive) | 12.7% (inactive) |  |  | 78.5% (inactive) | 90% (inactive) | 90.4% (inactive) | 70.8% (inactive) | 71.6% (inactive) |  | 86% (inactive) | 91.2% (inactive) | 56.2% (inactive) |  |
| CN(C)P1(N(C)C)=NP(N(C)C)(N(C)C)=NP(N(C)C)(N(C)C)=N1 | 76% (inactive) | 113% (inactive) | 101% (inactive) |  |  | 97.2% (inactive) | 92.6% (inactive) | 98.1% (inactive) | 104% (inactive) | 106% (inactive) | 95.4% (inactive) | 114% (inactive) |  | 102% (inactive) |  | 99.3% (inactive) |  |  | 95% (inactive) |
| CCOC(=O)/C=C(\C)Nc1ccc(N/C(C)=C/C(=O)OCC)c2c1Oc1ccccc1O2 | 79% (inactive) | 121% (inactive) | 107% (inactive) | 100% (inactive) | 124% (inactive) | 104% (inactive) | 78.3% (inactive) | 83.2% (inactive) | 106% (inactive) |  |  | 87.3% (inactive) | 99.5% (inactive) | 105% (inactive) |  | 106% (inactive) | 89% (inactive) | 43.2% (inactive) | 114% (inactive) |
| CCN(CC)CCOc1c(C(C)C)cccc1C(C)C | 106% (inactive) |  | 99.2% (inactive) | 96.9% (inactive) | 110% (inactive) | 97.4% (inactive) | -1.29% (active) | 103% (inactive) | 90.6% (inactive) | 112% (inactive) |  | 110% (inactive) | 101% (inactive) | 95.2% (inactive) | 93.3% (inactive) | 89.5% (inactive) | 96.5% (inactive) | 102% (inactive) | 99.3% (inactive) |
| CC(C)CCC1(CCO)C(=O)NC(=S)NC1=O | 89.5% (inactive) | 107% (inactive) | 103% (inactive) | 101% (inactive) | 114% (inactive) | 103% (inactive) | 114% (inactive) |  | 99.5% (inactive) |  |  | 114% (inactive) | 114% (inactive) | 104% (inactive) |  | 91.9% (inactive) | 105% (inactive) | 115% (inactive) | 109% (inactive) |
| CCOc1cc(/C=N\Nc2nnc(C)n2N)c(C)cc1N(CCCl)CCCl | -17.4% (active) |  | 13.8% (inactive) | 17.2% (inactive) | 31% (inactive) | 21.6% (inactive) | -12.6% (active) | -37.9% (active) | 52.6% (inactive) | 40.1% (inactive) | 12.3% (inactive) | 14.6% (inactive) | 10.7% (inactive) | 12% (inactive) | 15% (inactive) |  |  | 4.43% (active) | 14.6% (inactive) |
